Bioassay records (PubChem)
In the library only some 19% were active in any assay of this set; here they are far more common.
DT40 TDP1 no CPT = qHTS for Inhibitors of human tyrosyl-DNA phosphodiesterase 1 (TDP1): qHTS in cells in absence of CPT; AID 686978, 2013; hit rate 15% among 420,000; DT40 Tdp1-/- hTDP1 cells, no CPT, ATP luminescence, 48 h; Potency, µM (top dose mostly 46.2 µM), inactives show at the top dose activity change, negative = growth inhibition, most hits filed as inhibitors; note: potency is the fitted concentration of half-maximal effect; nearly all actives have a fitted effect of over 55% in size
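Cells were dispensed at 400 per well, compounds added by pin tool, plates incubated ≥48 hr at 37 °C, then CellTiter-Glo added for 30 min at room temperature before luminescence reading. Line: DT40 Tdp1-/- complemented with hTDP1; camptothecin omitted.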
HT1080NT lethal = kills 2HG-producing HT-1080-NT fibrosarcoma cells; HT-1080-NT fibrosarcoma viability, CellTiter-Glo ATP luminescence, 48 h; Potency, µM (doses to about 46.1 µM), for the others: at the top dose activity, negative = less viability, hits mostly cytotoxic; hit rate 1.6% among 360,000;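 note: NT is the 2HG producing partner of a matched IDH1 knockdown line; potency is the fitted concentration of half-maximal effect; 0% = DMSO-treated cells and -100% = media-only wells without cells; nearly all actives have a fitted effect of over 55% in size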
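Fibrosarcoma NT cells, 750 per well in 5% FBS RPMI, were exposed to compound for 48 hours. Viability: CellTiter-Glo luminescence.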
IL-1B inflam inh = inhibitors of inflammasome signaling (IL-1 beta secretion). THP-1 LPS/ATP IL-1B secretion, AlphaLISA, 16 h; hits give low values. activity change, % at 57.5 µM. hit rate 4.7% among 360,000. AID 743279; in the data active = activity change below about -50%; inconclusive = mostly about -30% to -49%
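THP-1 cells pretreated 1 hr with compounds (up to 57.5 uM final), then stimulated with LPS (250 ng/mL final) plus ATP (1.25 mM final); secreted IL-1B measured by AlphaLISA after 16 hr, decreased signal indicating inhibition.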
HT1080 IDH1KD tx = HT-1080 IDH1 knockdown cell toxicity (counter line) | HT-1080 IDH1 knockdown viability, ATP luminescence, 48 h | Potency, µM (highest dose often 46.1 µM), for the others: at the top dose activity, negative = toxicity, hits mostly cytotoxic | hit rate 2% among 360,000;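 note: potency is the fitted concentration of half-maximal effect; 0% = DMSO wells and -100% = cell-free medium wells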
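After a 2 h attachment period, IDH1KD HT-1080 cells took pin-transferred compound for 48 h at 37 °C; ATP-based luminescence after 10 min room-temperature reagent incubation reported viability.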
DT40 TDP1 CPT = growth inhibition of DT40 Tdp1-/-;hTDP1 cells with camptothecin (screen for TDP1 inhibitors); chicken DT40 Tdp1-/-;hTDP1 cells + 20 nM CPT, ATP luminescence, 48 h; Potency, µM (doses to about 46.2 µM), for the others: at the top dose activity change, negative = growth inhibition, most hits filed as inhibitors; hit rate 12% among 420,000; note: potency is the fitted concentration of half-maximal effect; nearly all actives have a fitted effect of over 55% in size
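Chicken DT40 Tdp1-/- cells complemented with human TDP1, 400 cells/well, exposed to compounds plus 20 nM camptothecin for at least 48 h at 37 C; viability read as ATP content by CellTiter-Glo luminescence.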
Numbers without * were called inactive; ? = inconclusive; . = no result given; ! = not active in a repeat; [ ] = another dose, or the depositor's remark. Unless noted, calls come from the whole dose curve; as a rule, active = well fitted curve in the direction sought with a large enough effect; inconclusive = small, poorly fitted or top-dose-only effect, or another doubt; inactive = no such curve, though single readings can be large; an effect the other way counts as inactive or inconclusive. Unless noted, % is set by controls: 0 for no effect and ±100 for the full control effect.

SMILES	DT40 TDP1 no CPT	HT1080NT lethal	IL-1B inflam inh	HT1080 IDH1KD tx	DT40 TDP1 CPT
COC(=O)c1ccc(N=C(c2ccccc2)c2c(O)n(C)c(=O)n(C)c2=O)cc1	23µM*	?	-7	?	?
Cn1c(O)c(C(=Nc2ccc(F)cc2)c2ccccc2Cl)c(=O)n(C)c1=O	7.3µM*	-10%	-24	-6%	?
CN(C)c1ccc(/C=C/c2ccnc3c(O)cccc23)cc1	10µM*	.	.	.	-98%
C=CCn1c(O)c(/C=C2/C=CC=N2)c(=O)[nH]c1=O	?	?	15	?	?
Cn1c(O)c(C(=NCCN2CCCCC2)c2ccccc2Cl)c(=O)n(C)c1=O	-26%	-5%	2	0%	?
Cn1cccc1-c1cccnc1	-2%	.	.	.	-8%
Clc1ccc(COC(Cn2ccnc2)c2ccc(Cl)cc2Cl)c(Cl)c1 (centres undefined)	15µM*	23µM*	?	?	18µM*!
COc1ccc(CCNC(=O)c2ccc3c(c2)N=C(C)c2cc(C)ccc2S3)cc1OC	15µM*	.	.	.	?
C#CCN(C)C(C)Cc1ccccc1 (centres undefined)	3.7µM*	-12%	-15	2%	?
O=S(=O)(c1ccccc1C(F)(F)F)N1CCN(c2ncnc3sccc23)CC1	8.2µM*	-21%	-62*	-28%	15µM*
CN1CCC2(CC1)NC(=O)C1=C(CN(C)CC1)N2	-17%	5%	5	7%	-8%
COc1cc(C(=O)NCCSc2c(-c3ccccc3)[nH]c3ccccc23)cc(OC)c1OC	8.2µM*	.	.	.	8.2µM*
O=C(Nc1ccc2nc(SCC(=O)N3CCCc4ccccc43)sc2c1)c1ccccc1F	5.2µM*	.	.	.	5.8µM*
CCOc1cc2c(cc1OCC)-n1cccc1C(c1ccc(C)cc1C)NC2 (centres undefined)	?	?	-90*	21µM*	?
CC(N)[C@@H](O)c1ccccc1 (some centres undefined)	13%	.	.	.	2%
CCOC(=O)c1ccc(N=C(c2ccccc2)c2c(O)n(C)c(=O)n(C)c2=O)cc1	7.3µM*	?	.	?	2.9µM*
Cc1cc(N=Nc2ccccc2C)ccc1N	-23%	?	?	?	-5%
C[C@H]1CCC/C=C/C2C[C@H](O)C[C@H]2[C@H](O)/C=C/C(=O)O1 (some centres undefined)	0.35µM*	.	.	.	0.25µM*
COc1cc2c(cc1OC)[C@@H]1C(=O)c3ccc4c(c3O[C@@H]1CO2)C[C@H](C(C)C)O4	0.16µM*	?	?	-26%	0.26µM*
CCC(=O)N1CC(=O)Nc2ccc(F)cc2C1c1ccc(F)cc1 (centres undefined)	-1%	8%	13	-1%	-2%
CC[C@@]1(C(=O)OC)N[C@H](CN(C)C(=O)Nc2ccc(C(F)(F)F)cc2)[C@@H]2C(=O)N(Cc3ccccc3)C(=O)[C@@H]21	?	5%	-19	-2%	?
CCc1ccc(N2C(=O)NC(=O)/C(=C/c3cccn3CCOc3ccc(C(C)CC)cc3)C2=O)cc1 (centres undefined)	15µM*	-2%	-28	-2%	?
COc1ccc(Cc2c(O)[nH]c(=O)[nH]c2=O)c(OC)c1	12%	-18%	18	3%	3%
O=c1[nH]c(=O)n(Cc2ccccc2Cl)c(O)c1/C=C1/C=CC=N1	5.8µM*	4.1µM*	22	5.8µM*	5.8µM*
O=S(=O)(c1cc(Cl)cc(Cl)c1)N1Cc2cc(-c3ccccc3)ccc2-n2nncc2C1	?	17%	10	12%	?
CC(C)(O)C1O[C@H]2CC[C@@]3(C)[C@@](O)(CC[C@H]4Cc5c([nH]c6ccccc56)[C@@]43C)C2=CC1=O (some centres undefined)	24µM*	.	.	.	21µM*
